Assay outcomes (PubChem BioAssay)
cytoskel mod = cytoskeleton assembly modification. 91,000 tested, 0.18% active. inhibition, % at 2 µM. AID 836. HUVEC TNFa F-actin phalloidin imaging, high content;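 active = inhibition above the batch mean plus 3 SD and confirmed as a hit by visual image inspection, cut at about 30% in these data, passing the limit was not always enough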
Measles CPE = protection of cells from measles virus. Measles virus-infected cells, CPE protection, absorbance. protection (pct of control), % at 4 µM. 140,000 tested, 1.5% active. AID 841; in the data active = protection mostly above about 24%, no sharp cut-off; inactive = mostly below about 26%
Active calls of the source: *; . = no result shown. Only some compounds are listed: those with a hit (about 1.5% of all), similar ones and a draw of the others.

SMILES	cytoskel mod	Measles CPE
CCN(C(=O)CN1CCN(c2ccc(O)cc2)CC1)c1c(N)n(Cc2ccccc2)c(=O)[nH]c1=O	-14	9
CCc1ccc(C(=O)CN2CCSC2=N)cc1	.	11
Cc1ccc(NC(=O)COc2ccc(CCO)cc2-n2nc3ccccc3n2)cc1C	.	4
O=C(CN1C(=O)c2ccccc2C1=O)Nc1sc2c(c1C(=O)NCc1ccco1)CCCC2	-8	62*
CCOC(=O)c1sc(NC(=O)CSc2n[nH]c(-c3ccc(Cl)cc3Cl)n2)c(C#N)c1C	-4	7
O=C(c1ccccc1)N1CCN(C2CCCCC2)CC1	14	10
COc1ccc(-n2c(C)cc(-c3csc(NC(=O)c4ccc(S(=O)(=O)N(C)C)cc4)n3)c2C)cc1	.	12
N#CC1=C(N)OC2=C(C(=O)CCC2)C1c1ccsc1 (stereo unspecified)	-18	4
CC(NC(=O)c1cc2c(s1)CCCC2)C(C)(C)C (stereo unspecified)	.	3
Cc1cccc(-c2nnc(N)s2)c1	.	36*
COc1ccc(NS(=O)(=O)c2cc(NC(=O)c3ccco3)ccc2N2CCCCC2)cc1	.	1
CCCCN1CC2([N+](=O)[O-])C=CC(=O)C([N+](=O)[O-])(C1)C2CC(=O)c1ccccc1 (stereo unspecified)	.	6
CC(=O)Oc1ccc(-c2cccc(C(=O)NCCCO)c2)cc1	.	8
CCOc1ccc(NC(=O)CN2CCN(CC(=O)Nc3ccc(Cl)c(C(F)(F)F)c3)CC2)cc1	6	11
NC(=S)N/N=C/c1ccccc1OCCSc1ccc(Cl)cc1	.	11
CC(C)Cn1c(=O)c(C(=O)N/N=C/c2cccc(F)c2)c(O)c2ccccc21	.	17
C[n+]1ccn(CC(=O)c2ccc(Br)cc2)c1	.	6
Cc1cccc(OCc2nc(C#N)c(NCCN(C)C)o2)c1	.	10
CCCCCn1c(=O)[nH]c2cc(C(=O)NCCc3ccc(OC)c(OC)c3)ccc2c1=O	4	38*
COc1ccc(CC(=O)c2cc(OC)c(OC)cc2CC(=O)O)cc1OC	2	4
CCN(CC)S(=O)(=O)c1ccc(N2CCOCC2)c(NC(=O)CC23CC4CC(CC(Br)(C4)C2)C3)c1	.	3
Cc1cc(NC(=O)CN2C(=O)S/C(=C\c3ccccc3)C2=O)no1	.	31*
Cn1nnc2cc(C(=O)N3CCN(c4ccccc4)CC3)ccc21	6	43*
NNC(=O)c1cc(Br)cs1	.	5
Nn1cc(-c2ccccc2)nc1SCC(=O)N1CCN(S(=O)(=O)c2ccc(Cl)cc2)CC1	.	23*
SMILES	cytoskel mod	Measles CPE
O=C(Nc1cccc(C(=O)N2CCOCC2)c1)c1cncc(Br)c1	-3	38*
Cc1ccc(-c2nc(SCC(=O)N(C)C3CCS(=O)(=O)C3)[nH]c2-c2ccc(C)cc2)cc1 (stereo unspecified)	14	4
O=C(C1=NNCC1c1ccccc1)C1CO1 (stereo unspecified)	.	5
CSc1nsc(SCC(=O)Nc2ccc(Br)cn2)n1	4	27
CCN(C(=O)CN1CCN(S(=O)(=O)c2cc(Cl)ccc2Cl)CC1)c1c(N)n(Cc2ccccc2)c(=O)[nH]c1=O	.	30*
CC1Cc2ccccc2N1C(=O)CSc1nnc(NC(=O)Cc2cccs2)s1 (stereo unspecified)	4	6
CC(C)CCn1c(C(C)O)nc2ccccc21 (stereo unspecified)	6	7
CC1(C)Cc2nc(N3CCOCC3)c(C#N)cc2CO1	4	18*
Cc1ccc(C(=O)Nc2cccc(C(=O)N3CCOCC3)c2)cc1	-22	11
O=S1(=O)CCC(NC(=S)NCCNC(=S)NC2CCS(=O)(=O)C2)C1 (stereo unspecified)	.	28*
Cc1ccc(CNC(=O)c2cn(C3CCCC3)c(=O)c3c2c2ccccc2n3C)o1	-4	29
Cc1cc(-n2nnc3ccccc32)nc2ccccc12	-16	31*
O=C(c1ccccc1C(=O)N1CCN(c2ccccc2)CC1)N1CCN(c2ccccc2)CC1	5	17
COC(=O)c1ccc(C(=O)OC)c(-n2c(=O)c3ccccc3c3ccccc3c2=O)c1	.	4
Cc1cc(/C=C2/SC(=O)NC2=O)c(C)n1-c1ccc(N2CCOCC2)cc1	.	8
CCOc1ccccc1CNC(=O)c1cc2oc3ccccc3c2n1CC	-3	35*
O=C(O)c1ccc(CSc2nc(-c3ccc(Cl)cc3)cc(C(F)(F)F)n2)cc1	-3	2
CCOC(=O)c1ccc(-n2c(O)c(/C=N/NC(=O)C3COc4ccccc4O3)c3ccccc3c2=O)cc1 (stereo unspecified)	.	24
CC(O)c1nc2ccccc2n1CCOc1ccccc1 (stereo unspecified)	7	38*
Cc1nc2ncnn2c(C)c1CCC(=O)NCCc1ccccc1	-6	100*
COc1ccccc1CNC(=O)CCCc1ccccc1	.	11
CCOc1ccc(NC(=O)c2oc3ccccc3c2NC(=O)CC)cc1	15	4
COc1cc2c(cc1OC)C(C1C(=O)CC(C)CC1=O)N(C(=O)CCl)CC2 (stereo unspecified)	.	12
O=S(=O)(c1ccc2nc(COc3ccc(Cl)cc3Cl)[nH]c2c1)N1CCOCC1	51	53*
CC1CCN(S(=O)(=O)c2ccc3c(c2)N(CC(=O)NCc2cccnc2)C(=O)CS3)CC1	.	4
SMILES	cytoskel mod	Measles CPE
CC(OC(=O)CCCc1nc2ccccc2s1)C(N)=O (stereo unspecified)	2	29*
Cc1ccc(-n2c(N)c(-c3nc4ccccc4n3C)sc2=S)cc1	10	6
O=C(CN1C(=O)CSC1=O)Nc1ccc(C(=O)O)cc1	10	102*
Cc1ccc(NS(=O)(=O)c2cc(-c3n[nH]c(=O)c4ccccc34)ccc2C)cc1	.	2
CC1=C(C(=O)OC(C)C)C(c2ccccc2)NC(=S)N1C (stereo unspecified)	.	5
COc1ccccc1NC(C)C(=O)Nc1ccc(C(C)=O)cc1 (stereo unspecified)	.	10
Cc1ccc(C(=O)N/C(=C\c2sccc2C)C(=O)NCc2ccco2)cc1	-15	61*
O=C1C2C3C=CC([C@@H]2C(=O)N1Cc1cccnc1)C31CC1 (stereo partly specified)	-24	45*
CCc1nc2ccccc2n1CC(O)COc1ccc(NC(C)=O)cc1 (stereo unspecified)	-12	26
O=C(NCc1ccco1)C1(c2ccc(Br)cc2)CCCC1	-10	5
COc1ccc(NS(=O)(=O)c2ccc3oc(Nc4ccc5c(c4)OCCO5)nc3c2)cc1	7	93*
O=c1c2cccc3c2c(nn1CN1CCOCC1)-c1ccccc1-3	-23	59*
Cc1ccc(CNc2ccc(S(=O)(=O)N3CCOCC3)cc2[N+](=O)[O-])cc1	.	5
Cn1c2ccccc2c2c(C(=O)NCc3ccco3)cn(C3CCCCC3)c(=O)c21	13	42*
CCOC(=O)c1c(-c2ccccc2)csc1NC(=O)c1ccc(N2C(=O)CCC2=O)cc1	11	4
COc1cc(COc2ccc3c(C)c(Cc4ccccc4)c(=O)oc3c2C)cc(OC)c1OC	0	28*
COC(=O)c1ccccc1N1C(=O)C2C(C1=O)[C@H]1C=C[C@@H]2C1 (stereo partly specified)	0	101*
COC(=O)c1ccccc1N1C(=O)C2C(C1=O)C1C=CC2C12CC2 (stereo unspecified)	18	10
CCC(C)NC(=O)C1CCCCN1S(=O)(=O)c1ccc(F)cc1 (stereo unspecified)	8	5
CC(C)(C)c1ccc(S(=O)(=O)Nc2cccc(C3OCCCO3)c2)cc1	.	3
O=C(Nc1ccccc1-c1ccccc1)c1cccc(C(F)(F)F)c1	.	3
O=C(/C=C/c1ccccc1[N+](=O)[O-])Nc1cccnc1	.	9
